Source: PubChem (National Center for Advancing Translational Sciences (NCATS))
TRHR ag: TRH receptor (human) agonism. TRHR cells, calcium flux fluo-8, FDSS agonist mode. P34981. 360,000 compounds, 0.18% hits. activation, % at 2 µM. AID 493084; in the data active = activation above about 30%; also: 0% is about no effect
Target sequence (P34981 whole entry, looked up): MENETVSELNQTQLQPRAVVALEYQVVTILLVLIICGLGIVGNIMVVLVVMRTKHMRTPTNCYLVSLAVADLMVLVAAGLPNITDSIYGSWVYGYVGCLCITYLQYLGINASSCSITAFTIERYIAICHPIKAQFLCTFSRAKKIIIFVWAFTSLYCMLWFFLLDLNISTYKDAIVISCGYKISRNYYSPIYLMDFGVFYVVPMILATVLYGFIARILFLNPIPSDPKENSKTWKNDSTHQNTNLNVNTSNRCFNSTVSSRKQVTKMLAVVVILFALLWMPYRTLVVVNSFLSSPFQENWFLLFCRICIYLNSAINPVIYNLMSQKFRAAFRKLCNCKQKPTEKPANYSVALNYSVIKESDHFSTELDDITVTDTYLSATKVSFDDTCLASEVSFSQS
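TRHR-expressing cells loaded with fluo-8 calcium dye; 23 nL library compound pin-transferred, kinetic FDSS fluorescence (Ex 480/Em 530) recorded about 180 s for agonist-induced calcium release, before a 10 nM TRH EC20 addition for potentiator mode.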
hERG WT inh: blocks the wildtype human KCNH2 potassium channel; Q12809; U2OS, BacMam KCNH2, thallium flux FluxOr; active compounds read low; activity change, % at 1.84 µM; 340,000 compounds, 0.37% hits; AID 720551;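 active = maximum activity change below -70%; inconclusive = maximum activity change between -70% and -50%; inactive = maximum activity change above -50%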; also: % is scaled to controls: 0 for no effect and ±100 for the full control effect
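U2OS cells were transduced with wild-type KCNH2 virus (2.03 x 10^8 / mL) for 4 h at room temperature, then cultured overnight at 37 C. Thallium flux was read with FluxOr dye. Rate constants were normalized to DMSO controls.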
TRHR PAM: allosteric enhancers of human TRH receptor | TRHR cells, fluo-8 calcium fluorescence, EC20 TRH enhancement | enhancement, % at 2 µM | 360,000 compounds, 0.66% hits; in the data active = enhancement above about 30%; also: 0% is about no effect
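TRHR-expressing cells loaded with fluo-8 calcium dye were read kinetically (ex 480/em 530) during compound addition, then stimulated with an EC20 of TRH (10 nM final). Enhancement of the Gq-mediated intracellular calcium response was scored.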
KCNH2 3.1 block: inhibitors of human KCNH2 3.1 potassium channel isoform; U2OS KCNH2 3.1, thallium flux FluxOr; active compounds read low; activity change, % (tested at about 1.8 µM); 340,000 compounds, 0.95% hits;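 active = maximum activity change below -70%; inconclusive = maximum activity change from -70% to -50%; inactive = maximum activity change above -50%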;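 also: thallium influx rate constant from kinetic fluorescence after stimulation buffer; % is scaled to controls: 0 for no effect and ±100 for the full control effect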
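Steps: virus added to U2OS suspension (4 h, RT, dark); medium with 10% FBS added, cells plated, 37 C overnight; FluxOr/Red40 loading buffer 45 min RT; stimulation buffer, 2 min kinetic read; rate constant normalized.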
TRPML1 ag: agonists of human TRPML1 channel. 410,000 compounds, 0.12% hits. TRPML1-expressing cells, Ca2+ dye fluorescence, FDSS. activation, % (no concentration beside the values). Q9GZU1; in the data active = activation above about 50%; inconclusive = mostly about 30% to 49%; also: 0% is about no effect
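In this qHTS format, compounds were pin-transferred onto Ca8-dye-loaded TRPML1-DL cells induced with Tet overnight, and intracellular Ca2+ fluorescence was recorded kinetically for 110 s after a 10 s baseline. A subsequent 4uM final 54-4 (EC80) addition followed by a second 110 s read served as the antagonist phase.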
TRPML1 blocker: blocks the human TRPML1 channel; TRPML1-inducible cells, Ca2+ dye fluorescence, FDSS; active compounds read low; inhibition of EC80 agonist-evoked calcium signal; activity change, negative = inhibition, % (no concentration beside the values); 390,000 compounds, 0.02% hits; in the data active = activity change below about -50%; inconclusive = between about -30% and that limit;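 also: stimulus is agonist 54-4 at its EC80 concentration; % is scaled to controls: 0 for no effect and ±100 for the full control effect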
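Tet-induced TRPML1-DL cells loaded with Ca8 no-wash calcium dye were read kinetically on FDSS. Compound addition was followed by EC80 agonist 54-4 (4 uM final); inhibition was read over 110 s.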
An asterisk follows results filed as active; ? = inconclusive; · = no result given. Compounds with a hit are over-represented: about 1.7% of the library has one in this group of screens.

SMILES	TRHR ag	hERG WT inh	TRHR PAM	KCNH2 3.1 block	TRPML1 ag	TRPML1 blocker
CC1(C)Cc2c(C#N)c(N3CCN(C(=O)c4ccccc4)CC3)nc(-c3ccco3)c2CS1	-1	5	33*	14	2	20
CC(C)(C)C1CCC(OCC(O)CN2CCN(Cc3ccccc3)CC2)CC1 (centres undefined)	0	14	32*	5	1	19
O=S(=O)(Nc1cccc(F)c1)c1ccc(S(=O)(=O)N2CCOCC2)cc1	·	-7	·	-74*	1	-9
COC(=O)c1ccc(Cn2c(=O)cc(C(F)(F)F)c3c(C)nn(C)c32)cc1	1	·	4	·	1	-5
CCOc1ccc2nc(N(CCN(CC)CC)C(=O)/C=C/c3cccs3)sc2c1	1	?	3	-80*	-1	8
CCC(C(=O)N1CCCCCC1)n1nc(C)n2c(cc3occc32)c1=O (centres undefined)	-1	8	12	12	-1	-14
CCc1ccccc1N1CC(c2nc3ccccc3n2CC(C)C)CC1=O (centres undefined)	0	·	-4	·	0	1
C/C(=N\NC(=O)c1cc(-c2cccnc2)nc2ccccc12)c1ccccc1O	-1	-5	10	-110*	-1	-7
CCOc1ccccc1C1C(C(=O)Nc2ccccc2)=C(C)Nc2nc(SCC(=O)c3ccc(C)cc3)nn21 (centres undefined)	1	·	1	·	0	5
COc1cc(OC)c2c(-c3ccccc3)cc(=O)oc2c1C(CCN1CCOCC1)c1ccc2c(c1)OCO2 (centres undefined)	·	1	·	-32	1	40
CC(C)(C)OC(=O)Cc1nnc(C(C(=O)OCc2ccccc2)c2ccccc2)o1 (centres undefined)	1	·	0	·	·	·
CN(C)c1ccc(/C=C2\C(=N)N3N=C(CC(=O)N4CCCC4)SC3=NC2=O)cc1Br	1	-8	-6	-4	1	-19
COC(=O)c1cc(Nc2cc(C)c3ccc(O)cc3n2)cc(C(=O)OC)c1	1	4	32*	25	1	-6
CN(C)CCCN(C(=O)/C=C/c1cccs1)c1nc2c(F)cccc2s1	5	-45	5	-117*	5	-10
CCc1ccc(OCC(O)CN2CCN(c3ccccn3)CC2)cc1 (centres undefined)	0	31	2	-34	1	2
CCOc1ccc(NC(=O)c2cn(-c3ccc(OCC)cc3)c(=O)c3cc(OC)c(OC)cc23)cc1	1	0	-1	-4	3	-15
O=c1cc(CN2CCN(Cc3ccccc3)CC2)c2ccc(O)cc2o1	0	?	2	-85*	0	-5
O=C(c1ccccc1F)N1CCN(c2ccc([N+](=O)[O-])c3cccnc23)CC1	0	-243*	-7	-3	0	4
O=C(NC1CCN(Cc2ccccc2)C1)c1cc(COc2ccc(F)cc2F)on1 (centres undefined)	0	21	31*	-2	1	25
COc1ccc(-c2ccc(C3C4C=CCC(C)C4C(=O)N3Cc3ccccc3)c(F)c2)cc1OC (centres undefined)	·	·	·	·	2	70
Cc1ccc(-n2cc(CN3CCC(CO)(Cc4ccccc4)CC3)cn2)cc1	0	·	-11	·	·	·
Clc1ccccc1OCCN1CCC(Cc2ccccc2)CC1	0	16	2	-24	-1	4
CC1CCN(CCCNC(=O)c2cc3c(s2)-c2ccccc2OC3)CC1	0	14	0	-45	0	1
COc1cc(OC)c(CN2CCC(Cc3ccccc3)CC2)cc1Br	2	0	3	-22	1	-6
CC(=O)c1ccc(Nc2nc(N3CCOCC3)nc(N3CCOCC3)n2)cc1	0	7	40*	8	-1	6
SMILES	TRHR ag	hERG WT inh	TRHR PAM	KCNH2 3.1 block	TRPML1 ag	TRPML1 blocker
COc1ccc(Cl)cc1NC(=S)NCc1ccccn1	0	-11	31*	15	-1	-5
COC(=O)c1cc(C(=O)OCC(=O)N(C)c2ccccc2)cc([N+](=O)[O-])c1	-1	-5	-1	-17	0	17
Cc1ccc(S(=O)(=O)Nc2cc(C(F)(F)F)ccc2N2CCOCC2)cc1	0	0	33*	-11	?	12
O=C(COC(=O)c1cnccn1)c1ccc(C2CCCCC2)cc1	-1	-5	34*	-6	1	16
CC(=O)NC1=CC(=O)c2nonc2C1=O	·	·	·	·	0	·
O=C(COC(=O)Cc1ccc(Br)cc1)NCc1ccccc1	·	6	·	-9	0	-3
O=S(=O)(Cc1ccccc1Cl)c1ncn[nH]1	0	-130*	-1	-156*	0	88
O=C(Cn1cncn1)N/N=C/c1cc([N+](=O)[O-])ccc1O	1	-104*	7	4	0	16
CN1CCN(C2Cc3ccc(F)cc3Sc3cc(F)c(Cl)cc32)CC1 (centres undefined)	·	-41	·	-88*	2	1
CCOc1ccc(NC(=O)CSc2nc3ccsc3c(=O)n2CCCCCC(=O)O)cc1	1	-3	-2	-8	1	-8
O=C(c1ccc(F)cc1)C1CCN(Cc2cn[nH]c2-c2ccc(F)cc2)CC1	2	-22	8	-80*	0	-2
COc1ccc(NC(=O)C2CC(=O)N(Cc3ccco3)C2)cc1Cl (centres undefined)	0	-3	0	-16	-1	-1
COc1cc(C)ccc1OCc1cc(C(=O)NC(c2ccccn2)C(F)(F)F)no1 (centres undefined)	·	-2	·	-87*	4	-3
CCN(CC)C(=O)c1ccc2c(c1)N(Cc1ccccc1)C(=O)CS2=O (centres undefined)	0	0	33*	6	0	6
CC(=O)Nc1ccc(-c2ccnc3c2CC(C)(C(=O)NCc2ccc(F)c(F)c2)O3)cc1 (centres undefined)	·	·	·	·	-1	·
O=C1C=CC(c2c[nH]c3ccccc23)CC1 (centres undefined)	·	·	·	·	0	·
CC(Oc1ccc(Cl)cc1)C(=O)N1CCN(C(=O)c2ccco2)CC1 (centres undefined)	0	-129*	-3	-164*	-1	88
CC1CCC(NC(=O)CCNC(=O)c2ccc(Br)cc2)CC1 (centres undefined)	0	3	-3	11	0	5
NC(=S)NNC(=O)Nc1cccc(Cl)c1	1	15	19	11	0	21
Cc1ccc(C)c(OCc2cc(C(=O)NC3CCN(Cc4ccccc4)CC3)no2)c1	2	40	7	?	0	4
CCN(CC)C(=O)c1[nH]cnc1C(=O)N[C@H](C)c1ccccc1	0	·	-4	·	-1	-2
CC(C)(C)n1nnnc1C(c1cccs1)N(Cc1ccc(Cl)cc1)CC1CCCO1 (centres undefined)	0	-6	-2	-8	66*	-18
